GPT2 inhibitor = Primary qHTS assay for inhibitors of Glutamate pyruvate transaminase 2 (GPT2); Alanine aminotransferase 2 (Homo sapiens), Q8TD30; Recombinant GPT2, coupled pyruvate oxidase/HRP Amplex Red fluorescence; Potency, µM (doses to about 57.7 µM), for inactives: at the highest dose activity change, negative = inhibition, most hits filed as inhibitors; hit rate 0.25% among 100,000; AID 1671188, 2021; note: potency is the fitted concentration of half-maximal effect; % is set by controls: 0 for no effect and ±100 for the full control effect; nearly all actives have a fitted effect of over 60% in size
Target sequence (Q8TD30 whole entry, looked up): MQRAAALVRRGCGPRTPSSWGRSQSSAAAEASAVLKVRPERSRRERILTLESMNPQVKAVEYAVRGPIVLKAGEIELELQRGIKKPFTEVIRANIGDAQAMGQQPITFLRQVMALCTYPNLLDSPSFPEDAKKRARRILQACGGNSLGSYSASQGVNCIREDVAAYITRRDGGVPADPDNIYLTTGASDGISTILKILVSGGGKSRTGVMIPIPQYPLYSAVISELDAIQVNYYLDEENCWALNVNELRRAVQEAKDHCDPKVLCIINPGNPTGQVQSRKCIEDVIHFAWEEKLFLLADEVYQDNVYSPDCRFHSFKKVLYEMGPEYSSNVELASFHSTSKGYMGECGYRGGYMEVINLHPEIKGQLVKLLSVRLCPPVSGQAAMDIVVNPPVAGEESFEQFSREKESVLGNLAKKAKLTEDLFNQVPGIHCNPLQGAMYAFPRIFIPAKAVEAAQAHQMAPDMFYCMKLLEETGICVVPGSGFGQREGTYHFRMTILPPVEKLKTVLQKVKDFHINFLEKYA
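GPT2 10ng/uL, a-KG 250uM, L-Ala 2mM, HEPES pH7.5 + 0.0001% Tween; 30 min RT. Then Amplex mix (PO/HRP/ThPP), 30 min RT dark, fluorescence. AOA 50uM used as positive control.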
SNCA viab count = GF-AFC viability counterscreen for inhibitors of alpha-synuclein gene (SNCA) expression; HEK-293-SNCA-luc viability, GF-AFC fluorescence, 24 h; Potency, µM (top dose mostly 57.1 µM), without a hit: at the highest dose activity change, negative = cytotoxicity, actives largely listed as cytotoxic; hit rate 0.12% among 150,000;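 note: potency is the fitted concentration of half-maximal effect; 0% = DMSO-treated cells and -100% = medium-only wells without cells; nearly all actives have a fitted effect of over 30% in size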
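Cytotoxicity counterscreen: after 24 h compound treatment of genome-edited SNCA-luciferase HEK-293 cells, live-cell protease substrate GF-AFC read by fluorescence after 30 min; activity scaled between DMSO (0%) and medium-only (-100%), curves Hill-fitted.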
SNCA expr inh = Primary qHTS assay for inhibitors of alpha-synuclein gene (SNCA) expression; AID 1671194, 2021; HEK-293 SNCA-luciferase knock-in, luminescence, 24 h; hit rate 0.17% among 140,000; Potency, µM (doses to about 57.2 µM), for inactives: top-dose activity change, negative = inhibition, usual class: inhibitors;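 note: potency is the fitted concentration of half-maximal effect; plate controls were DMSO cells for no effect and cell-free wells for full effect; nearly all actives have a fitted effect of over 45% in size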
GPT2 inh cnf = Confirmatory qHTS assay for inhibitors of Glutamate pyruvate transaminase 2 (GPT2); shares compounds with GPT2 inhibitor; GPT2 enzyme, coupled Amplex Red pyruvate fluorescence; Potency, µM, actives largely listed as inhibitors; hit rate 90% among 95; AID 1671187, 2021
* hit, by the source's call; i = inactive; ? = inconclusive; . = no result shown; ! = repeats disagree; [ ] = another dose, or the depositor's remark. Shown are actives, neighbours in structure and some others; about 0.32% of the full set was active somewhere. Calls come from the whole dose curve; as a rule, active = well fitted curve in the direction sought with a large enough effect; inconclusive = small, poorly fitted or top-dose-only effect, or another doubt; inactive = no such curve, though single readings can be large; an effect the other way counts as inactive or inconclusive.

SMILES | GPT2 inhibitor | SNCA viab count | SNCA expr inh | others
CCOC(=O)[C@H]1CN(C(=O)c2cc(C)oc2C)[C@]2(C)C(=O)N(CCOC)c3ccccc3[C@H]12 | ? | -12%[23.9 µM] | 0%[25.6 µM]
CNc1ccc2oc(C[C@H]3O[C@@]4(CC[C@H]3C)O[C@H]([C@H](C)C(=O)c3ccc[nH]3)[C@H](C)C[C@H]4C)nc2c1C(=O)O | ? | ? | 28µM*
CN1CCc2cc3c(cc2C1C1OC(=O)c2c1ccc1c2OCO1)OCO3 (configuration not stated) | i | 9% | .
CCOC(=O)[C@H]1CN(C(=O)NC2CCCC2)[C@]2(C)C(=O)N(CC3CC3)c3ccccc3[C@H]12 | i | 4%[23.9 µM] | -19%[25.6 µM]
COc1cc(C(=O)N2CC[C@@H](O)[C@@H](N)C2)cc2nc(-c3cc4ccccc4n3CC3CC3)n(C)c12 | 0% | -26% | -3%
CNC(=O)Oc1cccc2ccccc12 | 8.9µM* | 19%[23.9 µM] | 81%[25.6 µM]
C=C1[C@@H](C)C2[C@H](Cc3ccccc3)NC(=O)[C@@]23C(/C=C/C[C@H](C)C[C@@](C)(O)/C=C/[C@@H]3OC(C)=O)[C@@H]1O (some centres not stated) | i | -23% | .
CCCCCC(=O)N1C[C@H](C(=O)OCC)[C@H]2c3ccccc3N(CC3CC3)C(=O)[C@]21C | i | -25%[23.9 µM] | ?
COc1ccc2c(c[n+](C)c3c4cc5c(cc4ccc23)OCO5)c1OC | 10µM*! | ? | ?
CC(C)NC(=O)OC[C@H]1C[C@@H]2CCN1C[C@@H]2c1cc(C2CCCC2)nc(-c2ccncc2)n1 | i | -17% | ?
CC[C@H]1CN2CC[C@H]1C[C@@H]2COC(=O)Nc1cccc2ccccc12 | i | 2%[87.6 µM] | 9%[87.6 µM]
C=C1[C@@H](C)[C@H]2[C@H](Cc3ccccc3)NC(=O)[C@]23OC(=O)/C=C/C(=O)CCC[C@@H](C)C/C=C/[C@H]3[C@@H]1O | i | 12µM* | .
CN(C[C@H]1CN2CC[C@H]1C[C@@H]2CNC(=S)NCc1ccco1)c1ccccc1 | i | -19%[87.6 µM] | ?
Oc1ccc2[nH]cc(CCCCN3CC=C(c4ccccc4)CC3)c2c1 | 3.5µM* | 12%[23.9 µM] | -49%[25.6 µM] | GPT2 inh cnf=7.7*
COc1cc2c(cc1CCc1ccccc1)N(C(=O)c1c[nH]c3ccccc13)CC21CCN(C(C)=O)CC1 | -12% | -23% | ?
COc1cc2c(cc1OCc1ccccc1)N(C(=O)c1cc3ccccc3n1C)CC21CCN(C)CC1 | i | ? | ?
O=C(O)c1ccc2[nH]cc(CCCCN3CC=C(c4ccccc4)CC3)c2c1 | i | 32%[23.9 µM] | -19%[25.6 µM]
COc1ccc2c(c1OC)CN1CCc3cc4c(cc3C1C2)OCO4 (configuration not stated) | -10% | ? | 3µM*!
Cc1nc(-c2ccccc2Br)cc([C@H]2CN3CC[C@H]2C[C@@H]3CNC(=O)Nc2cccc(C#N)c2)n1 | -10% | ? | -3%
CNc1ccc2oc(C[C@H]3O[C@@]4(CC[C@H]3C)O[C@H](C(C)C(=O)c3ccc[nH]3)[C@H](C)C[C@H]4C)nc2c1C(=O)O (some centres not stated) | ? | 9.5µM* | .
COc1ccccc1-c1cc([C@H]2CN3CC[C@H]2C[C@@H]3COC(=O)NC2CCCCC2)nc(C)n1 | -31% | -12% | ?

Screens from PubChem.
